# Screening results as filed in PubChem BioAssay.
# Compounds with a hit are over-represented: about 12% of the library has one in this group of screens.
# ALDH1A1 block: blocks purified human ALDH1A1 activity | P00352 | Purified ALDH1A1, NADH fluorescence, propionaldehyde substrate | Potency, µM (top dose mostly 75.3 µM), inactives show top-dose activity, negative = inhibition, usual class: inhibitors | actives 7.3% (n = 220,000); active = well fitted inhibition curve with a large enough effect, not every such curve was filed as active; inconclusive = small, poorly fitted or top-dose-only effect, or another doubt; inactive = no such curve, though single readings can be large or run the other way;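 note: plate controls were no enzyme wells and a reference inhibitor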
# RORgamma inh: inhibitors of mouse ROR gamma transcriptional activity | Drosophila S2 Gal4-RORgamma UAS-luciferase reporter, 20 h | Potency, µM (highest dose often 53.6 µM), without a hit: at the highest dose activity change, negative = inhibition, hits mostly inhibitors | actives 5.4% (n = 310,000) | AID 2551 | P51450; note: nearly all actives have a fitted effect of over 60% in size
# Target sequence (P51450 whole entry, looked up, the tested form may be a part): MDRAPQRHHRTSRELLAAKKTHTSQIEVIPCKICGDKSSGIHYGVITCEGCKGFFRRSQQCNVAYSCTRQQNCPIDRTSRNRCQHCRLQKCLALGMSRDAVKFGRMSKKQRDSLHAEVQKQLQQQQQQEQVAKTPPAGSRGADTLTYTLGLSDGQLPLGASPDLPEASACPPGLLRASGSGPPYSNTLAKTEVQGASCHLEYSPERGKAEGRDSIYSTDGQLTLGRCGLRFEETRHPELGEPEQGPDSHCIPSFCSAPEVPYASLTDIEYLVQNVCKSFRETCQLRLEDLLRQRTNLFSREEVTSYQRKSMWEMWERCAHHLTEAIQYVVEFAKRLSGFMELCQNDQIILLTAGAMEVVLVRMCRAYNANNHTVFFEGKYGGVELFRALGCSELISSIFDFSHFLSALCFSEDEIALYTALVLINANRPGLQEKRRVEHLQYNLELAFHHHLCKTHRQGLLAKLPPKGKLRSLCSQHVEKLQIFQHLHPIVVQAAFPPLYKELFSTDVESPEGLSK
#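 Drosophila S2 cells stably expressing Gal4-DBD/mouse RORγ fusion under metallothionein promoter plus UAS-luciferase; compound 1 h, then 700 uM CuSO4 induction for 20 h at ambient temperature; inhibition read as reduced luminescence.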
# Sfp inh: blocks B. subtilis Sfp PPTase activity; Biochemical Sfp PPTase activity, qHTS; AID 1490; Potency, µM, for the others: largest response in the series, negative = inhibition, hits mostly inhibitors; actives 3.5% (n = 310,000);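 note: the enzyme is Sfp with the accession as filed and its product quenches rhodamine fluorescence; 0% = enzyme reaction without inhibitor and -100% = no enzyme wells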
#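 Buffer: 50 mM Hepes-Na pH 7.6, 10 mM MgCl2, 0.01% Nonidet P-40, 0.01% BSA. Enzyme 15 nM, pre-exposed to compound 15 min; substrates then added and fluorescence change tracked over 30 min.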
# PLK1 PBD inh: blocks phosphopeptide binding to human PLK1 polo-box domain. P53350. Plk1 PBD binding of FITC phosphopeptide, fluorescence polarization. Potency, µM, without a hit: max response, negative = inhibition, hits mostly inhibitors. actives 2.8% (n = 360,000). AID 720504; note: series mostly up to about 57 µM; nearly all actives have a fitted effect of over 65% in size
# VP16 counter: counter-screen for ROR gamma inhibitors: Gal4-VP16 reporter; Drosophila S2 Gal4-VP16 UAS-luciferase, luminescence, 20 h; Potency, µM (top dose mostly 53.6 µM), inactives show at the top dose activity, negative = inhibition, hits mostly inhibitors; actives 3.5% (n = 310,000); AID 2546;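 note: Gal4-VP16 expression switched on by copper sulfate through the metallothionein promoter; nearly all actives have a fitted effect of over 50% in size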
# Active calls of the source: *; u = inconclusive; x = not tested or not shown; ! = not active in a repeat; [ ] = dose if it differs, or a comment. Unless noted, calls come from the whole dose curve; as a rule, active = well fitted curve in the direction sought with a large enough effect; inconclusive = small, poorly fitted or top-dose-only effect, or another doubt; inactive = no such curve, though single readings can be large; an effect the other way counts as inactive or inconclusive. Unless noted, % is set by controls: 0 for no effect and ±100 for the full control effect; potency is the fitted concentration of half-maximal effect.
SMILES,ALDH1A1 block,RORgamma inh,Sfp inh,PLK1 PBD inh,VP16 counter
CC1(C)Oc2ccc(NC(=O)C3COc4ccccc4O3)cc2O1 (stereo not drawn),0.0355µM*,2.3%[10 µM],-7.2%,-8.7%,u
CN1CCN(CCCNC(=O)c2ccc(/C=C3\Sc4ccccc4N(Cc4ccccc4F)C3=O)cc2)CC1,u,u,39.8µM*,-10.7%,-0.1%[10 µM]
COc1ccc(C(C)=O)cc1COC(=O)c1ccc(OCc2c(C)noc2C)cc1,7.94µM*,u,u,-10.7%,u
C[C@H](CC(=O)O)C(C(=O)O)C(=O)O,-2.9%[13.5 µM],x,x,x,x
CC1CCc2c(sc3ncnc(SCC(=O)N(C)C4CCS(=O)(=O)C4)c23)C1 (stereo not drawn),x,x,x,26.7µM*,x
CCSc1nc2c(c(=O)[nH]1)C(c1ccc(C)cc1)C1=C(CCCC1=O)N2 (stereo not drawn),3.7%,40.2%,20.9%,-16.6%,-2.3%
Cc1ccc(NC(=S)NC2CCSc3ccccc32)cc1 (stereo not drawn),x,-101.8%,18.8%,-9.5%,5.62µM*
Cc1nc(-c2ccccc2)cc(=O)[nH]1,1.4%,-1.9%,1.9%,1.5%,1.2%
FC(F)(F)c1ccc(Cl)c(N/N=C/c2ccc(N3CCOCC3)s2)c1,4.47µM*,-2.0%,-6.3%,-2.6%,0.8%
NC(N)=NC[C@H](N)C(=O)O,2.9%[13.5 µM],x,x,x,x
O=C1N/C(=N\N=C\c2ccccn2)SC1Cc1cccc(SC(F)F)c1 (stereo not drawn),10.3%,1.78µM*,6.2%,-18.8%,3.16µM*
COC(=O)Cn1c(O)c(N=NC(=O)CNC(=O)c2ccc3c(c2)OCCO3)c2ccccc21,x,-11.8%,10.1%,-36.0%,-8.8%
O=C(NCc1cccs1)C1CCC(CNS(=O)(=O)c2ccc(Br)s2)CC1 (stereo not drawn),2.82µM*,-30.2%,14.1%,-1.6%,-1.6%
COc1ccc(CCNC(=O)C(=O)NCC2OCCN2S(=O)(=O)c2ccc(C)cc2)cc1OC (stereo not drawn),x,6.2%,9.7%,-10.5%,10µM*
Cc1cccc(NC(=S)NC(=O)c2ccc(-c3ccccc3)cc2)n1,x,3.98µM*,18.3%,-8.1%,u
CCOC(=O)c1c(NC(=O)COc2cccc3c2CCN(C)C3=O)sc2c1CCC2,20µM*,-28.8%,u,-2.5%,u
Cc1cc(-c2ccccc2)c2ccc(NC(=O)C(C)(C)C)nc2n1,x,11.2µM*,1.0%,4.1%,u
C[C@]12CC[C@H]3c4ccc(O)cc4CC[C@@H]3[C@H]1CC[C@@H]2OP(=O)(O)O,-3.3%[13.5 µM],2.3%[10 µM],6.3%,x,-8.9%
C1CNCCNCCCNCCNC1,5.1%,2.8%,3.6%,x,-0.4%
COc1ccc(OC)c(NC(=O)C2CCCN(S(=O)(=O)c3cccc4nsnc34)C2)c1 (stereo not drawn),5.8%,8.7%,-7.2%,3.36µM*!,-2.1%
Cc1ccc(C)c2c1c1ccccc1n2C,-2.5%,-0.9%,4.7%,2.2%,8.0%
O=C(O)CCCN=CC1=C(O)CNC1=O,12.0%,3.6%,15.0%,29.9µM*,8.2%
C/C(=N\NC(=O)c1ccccc1OCc1ccc(F)cc1)c1ccccn1,x,x,x,-7.5%,x
CC1(C)CC(=O)C2=C(C1)Nc1[nH]c(=S)[nH]c(=O)c1C2c1ccccc1 (stereo not drawn),u,-11.5%,28.2µM*,u,-3.6%
COC(=O)N1CCC[C@@]2(CCN(Cc3nccs3)C2)C1,7.8%,1.9%,11.6%,x,7.7%
SMILES,ALDH1A1 block,RORgamma inh,Sfp inh,PLK1 PBD inh,VP16 counter
COc1cccc(/C=N/n2c(COc3ccccc3)n[nH]c2=S)c1O,x,12.6µM*,u,u,u
CC1CN(S(=O)(=O)c2ccc(C(=O)N3CCc4ccccc43)cc2)CC(C)O1 (stereo not drawn),x,x,x,-4.2%,x
CCOc1ccc2c(c1)n([O-])c1c([n+]2=O)CCCC1,u,12.6µM*,20µM*,-22.1%,u
COc1ccc(CCNC(=O)[C@H](C)N2C(=O)N3CCc4c([nH]c5ccccc45)[C@@]3(C)C2=O)cc1,x,u,16.7%,-13.3%,-1.2%
CC[C@H](C)[C@H](NC(=O)[C@H](Cc1ccc(O)cc1)NC(=O)CNC(=O)[C@@H]1CCCN1C(=O)[C@H](CC(=O)O)NC(=O)[C@@H](N)CS)C(=O)NCC(=O)N[C@@H](CO)C(=O)N[C@@H](CCCN=C(N)N)C(N)=O,x,0.5%,-1.8%,x,0.5%
O=C(OCC(=O)N1CCCCC1)c1cc2ccccc2cc1O,-2.3%,6.3%,-0.2%,-0.5%,-16.0%
CCCn1c(CNc2ccccc2O)nc2ccccc21,12.6µM*,u,u,-11.9%,u
O=C(CNC(=O)c1cccc(F)c1)OCCOc1cccc(Cl)c1,x,x,x,-3.7%,x
O[C@@H](c1ccccc1)C1CCN(CCc2ccccc2)CC1,-3.5%,17.4%,5.8%,x,-0.3%
CCCn1nnc(NC(=S)NC(=O)C(C)(C)C)n1,u,3.55µM*,50.1µM*,-16.9%,8.91µM*
O=C(O)C(Cc1ccccc1)N1C(=O)/C(=C/C=C/c2ccco2)SC1=S (stereo not drawn),3.16µM*,-1.7%,39.8µM*,2.67µM*,-1.3%
COc1cc(/C=N/Nc2nc3ccccc3[nH]c2=O)ccc1O,6.1%,u,0.4%,-16.2%,27.1%
COc1ccc(-c2n[nH]c(=S)n2-c2ccc(C)cc2)cc1,x,0.891µM*,u,-25.8%,10µM*
Cc1ccc(CSc2ccc(-c3ccc4c(c3)OCO4)nn2)cc1,11.2µM*,-24.0%,-19.3%,-19.4%,-0.6%
C/C(CC(=O)N1CCN(C=O)CC1)=N\NC(=O)c1ccc(Cl)cc1,u,u,-7.9%,u,11.2µM*
CC1(C(=O)NS(=O)(=O)Cc2ccccc2)CCN1C(=O)C1(c2ccc(Cl)cc2)CCC1 (stereo not drawn),x,x,x,-4.9%,x
CCN(CC)CCn1c2c(c(SCC(=O)Nc3nccs3)nc1=O)CCCC2,x,x,x,-9.8%,x
Cc1ccc(N=Nc2ccc3ccccc3c2O)cc1,x,-2.2%[1.91 µM],-4.4%,u,u
Cc1cccc(C(=O)Nc2ccnc(-c3cccnc3)n2)c1,-4.1%,-7.1%,15.8%,-13.0%,-8.0%
COc1ccc(NC(=O)N2CC3(CCN(C(=O)c4c(C)noc4C)CC3)C2)cc1,u,-5.6%,10.2%,x,4.9%
CC(=O)c1c(C)[nH]c(C(=O)NCC2CCCCC2)c1C,x,15.2%,-5.8%,-0.3%,9.8%
O=C(O)CC1S/C(=N/N=C/c2ccc(-c3ccc(Cl)c([N+](=O)[O-])c3)o2)NC1=O (stereo not drawn),u,-0.7%,-17.7%,-20.2%,3.6%
O=C(NCCN1CCOCC1)c1ccc(/C=C2\Sc3ccccc3N(Cc3ccccc3F)C2=O)cc1,x,-11.2%,-18.6%,-4.0%,-5.3%
O=C(CCCCCNC(=S)Nc1ccc(Cl)cc1)C[N+](=O)[O-],10µM*,-10.3%,-6.2%,-24.6%,0.0%
O=C(CSc1nc(-c2ccccc2)ns1)N1CCOCC1,12.6µM*,-25.5%,39.8µM*,21.2µM*,-14.3%[10 µM]
O=C(NCCC1=CCCCC1)c1[nH]c(C(F)(F)F)nc1-c1ccccc1,x,x,x,-3.4%,x
Cc1ccc(C(=O)O)cc1NC(=S)NC(=O)c1ccc(-c2ccc(Cl)cc2)o1,x,0.4%,50.1µM*,u,6.9%
